Measurements from PubChem BioAssay (Tox21).
Results filed as inconclusive are left out. The source made the active and inactive calls. Unless noted, calls come from the whole dose curve; as a rule, active = well fitted curve in the direction sought with a large enough effect in the repeat runs; inconclusive = weak or mixed curves; inactive = no such curve, though single readings can be large; an effect the other way counts as inactive or inconclusive.

Legend:
[1] = A CellTox Green Cytotoxicity Assay to monitor cytotoxicity in HepG2 cells - 16 hour (AID 1224876); note: nearly all actives have a fitted effect of over 45% in size
Method in brief: (§1)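 HepG2 cells, 600/well, preincubated 5 h with CellTox Green dye, then exposed to Tox21 compounds in DMSO at 37 C for up to 40 h. Dead-cell DNA fluorescence read at the indicated time point.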

[2] = qHTS RealTime-Glo MT Cell Viability Assay in HepG2 cells - 32 hour (AID 1224877); note: nearly all actives have a fitted effect of over 55% in size
Method in brief: (§2)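 HepG2 suspension premixed with RealTime-Glo reagents is plated at 600 cells per well and left 5 h at 37 C/5% CO2. Compounds in DMSO then go in, and bioluminescence reflecting viable cell number is recorded over 40 h.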

[3] = A CellTox Green Cytotoxicity Assay to monitor cytotoxicity in HepG2 cells - 24 hour (AID 1224878); note: nearly all actives have a fitted effect of over 45% in size
Method in brief: as §1

[4] = A CellTox Green Cytotoxicity Assay to monitor cytotoxicity in HepG2 cells - 40 hour (AID 1224879); note: nearly all actives have a fitted effect of over 40% in size
Method in brief: as §1

[5] = qHTS RealTime-Glo MT Cell Viability Assay in HEK293 cells - 0 hour (AID 1224880); note: top concentration of the series differs between compounds; nearly all actives have a fitted effect of over 45% in size
Method in brief: (§3)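 600 cells/well were plated with the nonlytic NanoLuc/prosubstrate reagent, pre-incubated 5 h, then given 23 nL of compound in DMSO. Incubation at 37 C for 40 h, with luminescence from viable-cell-reduced substrate read repeatedly from 0 h.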

[6] = A CellTox Green Cytotoxicity Assay to monitor cytotoxicity in HEK293 cells - 32 hour (AID 1224881); note: nearly all actives have a fitted effect of over 40% in size
Method in brief: (§4)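 HEK293 cells, 600/well, were preincubated 5 hours and then exposed to compounds at 37 C for up to 40 hours. A cell-impermeant cyanine dye staining dead-cell DNA was read by fluorescence at 0, 8, 16, 24, 32 and 40 h time points.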

[7] = A CellTox Green Cytotoxicity Assay to monitor cytotoxicity in HepG2 cells - 0 hour (AID 1224882); note: nearly all actives have a fitted effect of over 35% in size
Method in brief: as §1

[8] = A CellTox Green Cytotoxicity Assay to monitor cytotoxicity in HepG2 cells - 32 hour (AID 1224883); note: nearly all actives have a fitted effect of over 50% in size
Method in brief: as §1

[9] = A CellTox Green Cytotoxicity Assay to monitor cytotoxicity in HEK293 cells - 8 hour (AID 1224884); note: nearly all actives have a fitted effect of over 35% in size
Method in brief: as §4

[10] = qHTS RealTime-Glo MT Cell Viability Assay in HepG2 cells - 16 hour (AID 1224885); note: nearly all actives have a fitted effect of over 50% in size
Method in brief: as §2

[11] = qHTS RealTime-Glo MT Cell Viability Assay in HEK293 cells - 24 hour (AID 1224886); note: top concentration of the series differs between compounds; nearly all actives have a fitted effect of over 50% in size
Method in brief: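 Reads taken at 0, 8, 16, 24, 32 and 40 h from the same wells. HEK293 cells (600/well) carried RealTime-Glo reagents from seeding, with compound added after a 5 h settle at 37 C.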

[12] = A CellTox Green Cytotoxicity Assay to monitor cytotoxicity in HEK293 cells - 16 hour (AID 1224888); note: nearly all actives have a fitted effect of over 35% in size
Method in brief: as §4

[13] = qHTS RealTime-Glo MT Cell Viability Assay in HepG2 cells - 0 hour (AID 1224889); note: nearly all actives have a fitted effect of over 50% in size
Method in brief: as §2

[14] = A CellTox Green Cytotoxicity Assay to monitor cytotoxicity in HepG2 cells - 8 hour (AID 1224890); note: nearly all actives have a fitted effect of over 45% in size
Method in brief: as §1

[15] = qHTS assay to identify small molecule antagonists of the estrogen receptor alpha (ER-alpha) signaling pathway using the BG1 cell line in the presence of 0.1 nM 17-beta-estradiol - cell viability counter screen (AID 1259241); note: nearly all actives have a fitted effect of over 40% in size
Method in brief: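 Cytotoxicity counter-screen: live-cell protease activity measured by fluorescence (30 min reagent step) in the same wells. Cells were VM7Luc4E2 with endogenous ER-alpha and ERE-driven luciferase, treated 22 hr at 37C alongside 0.1 nM 17beta-estradiol final.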

[16] = qHTS assay to identify small molecule antagonists of the androgen receptor (AR) signaling pathway using the MDA cell line in the presence of 0.5 nM R1881 - cell viability counter screen (AID 1259242); note: nearly all actives have a fitted effect of over 45% in size
Method in brief: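 MDA-kb2 cells (MMTV-luciferase, AR/GR responsive) were treated with compounds plus 0.5 nM R1881 (final) for 16 hr at 37C, 0% CO2. Viability was then read in the same wells as live-cell protease fluorescence (CellTiter-Fluor, 30 min).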

[17] = target: Estrogen receptor (Homo sapiens) (UniProt P03372); assay: qHTS assay to identify small molecule antagonists of the estrogen receptor alpha (ER-alpha) signaling pathway using the BG1 cell line in the presence of 0.1 nM 17-beta-estradiol (AID 1259244); note: nearly all actives have a fitted effect of over 50% in size
Method in brief: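 VM7Luc4E2 cells (endogenous full-length ER-alpha, 4×ERE-luciferase), kept 5 days in phenol red-free, charcoal-stripped FBS medium; 4,000 cells/well. Compounds added with 0.1 nM (final) 17beta-estradiol, 22 hr at 37C; luminescence read with ONE-Glo after 30 min.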

[18] = qHTS RealTime-Glo MT Cell Viability Assay in HEK293 cells - 8 hour (AID 1224887)
Method in brief: as §3

[19] = qHTS assay to identify small molecule phospholipidosis (PLD) inducers (AID 1259344; active = well fitted curve in the direction sought with a large enough effect; an effect the other way counts as inactive or inconclusive)
Method in brief: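 Phospholipidosis is scored by imaging LipidTOX-stained pits in HepG2 cells exposed to compound for 24 h at 37 C; pit counts and integrated intensities per well and per cell serve as outputs.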

[20] = target: Androgen receptor (Homo sapiens) (UniProt P10275); assay: qHTS assay to identify small molecule antagonists of the androgen receptor (AR) signaling pathway using the MDA cell line in the presence of 0.5 nM R1881 (AID 1259243); note: nearly all actives have a fitted effect of over 50% in size
Method in brief: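 MDA-kb2 cells (MMTV-luciferase, responsive to AR and GR) at 3,000/well, rested 5 h at 37C, 0% CO2, then given compounds plus 0.5 nM R1881 (final) for 16 hr. Luciferase read with ONE-Glo after 30 min at room temperature.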
% is set by controls: 0 for no effect and ±100 for the full control effect.

Sequence of Androgen receptor (Homo sapiens) (P10275 whole entry, looked up): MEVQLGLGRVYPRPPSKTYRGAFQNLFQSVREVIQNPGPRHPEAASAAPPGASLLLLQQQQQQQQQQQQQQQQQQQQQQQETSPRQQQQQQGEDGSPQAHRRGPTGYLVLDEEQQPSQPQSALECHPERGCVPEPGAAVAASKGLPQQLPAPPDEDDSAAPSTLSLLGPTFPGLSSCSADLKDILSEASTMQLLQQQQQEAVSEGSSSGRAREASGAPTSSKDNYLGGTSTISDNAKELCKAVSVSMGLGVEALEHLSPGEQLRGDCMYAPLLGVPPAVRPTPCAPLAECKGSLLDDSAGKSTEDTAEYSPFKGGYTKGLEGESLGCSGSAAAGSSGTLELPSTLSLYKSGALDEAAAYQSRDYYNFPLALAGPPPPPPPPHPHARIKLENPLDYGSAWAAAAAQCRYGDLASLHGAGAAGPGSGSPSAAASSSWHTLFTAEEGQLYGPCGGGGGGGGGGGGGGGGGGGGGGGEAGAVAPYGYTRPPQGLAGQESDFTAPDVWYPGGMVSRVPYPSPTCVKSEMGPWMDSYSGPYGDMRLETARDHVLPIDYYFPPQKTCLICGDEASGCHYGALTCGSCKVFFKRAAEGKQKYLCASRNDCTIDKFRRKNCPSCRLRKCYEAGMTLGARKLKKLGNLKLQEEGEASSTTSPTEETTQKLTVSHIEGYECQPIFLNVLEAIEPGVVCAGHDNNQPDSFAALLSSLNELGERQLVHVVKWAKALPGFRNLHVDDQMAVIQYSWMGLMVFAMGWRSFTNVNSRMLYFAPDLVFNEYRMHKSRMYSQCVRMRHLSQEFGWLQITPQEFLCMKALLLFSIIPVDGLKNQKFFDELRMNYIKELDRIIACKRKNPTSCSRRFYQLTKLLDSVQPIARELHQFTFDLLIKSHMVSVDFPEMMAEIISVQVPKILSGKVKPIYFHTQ
Sequence of Estrogen receptor (Homo sapiens) (P03372 whole entry, looked up): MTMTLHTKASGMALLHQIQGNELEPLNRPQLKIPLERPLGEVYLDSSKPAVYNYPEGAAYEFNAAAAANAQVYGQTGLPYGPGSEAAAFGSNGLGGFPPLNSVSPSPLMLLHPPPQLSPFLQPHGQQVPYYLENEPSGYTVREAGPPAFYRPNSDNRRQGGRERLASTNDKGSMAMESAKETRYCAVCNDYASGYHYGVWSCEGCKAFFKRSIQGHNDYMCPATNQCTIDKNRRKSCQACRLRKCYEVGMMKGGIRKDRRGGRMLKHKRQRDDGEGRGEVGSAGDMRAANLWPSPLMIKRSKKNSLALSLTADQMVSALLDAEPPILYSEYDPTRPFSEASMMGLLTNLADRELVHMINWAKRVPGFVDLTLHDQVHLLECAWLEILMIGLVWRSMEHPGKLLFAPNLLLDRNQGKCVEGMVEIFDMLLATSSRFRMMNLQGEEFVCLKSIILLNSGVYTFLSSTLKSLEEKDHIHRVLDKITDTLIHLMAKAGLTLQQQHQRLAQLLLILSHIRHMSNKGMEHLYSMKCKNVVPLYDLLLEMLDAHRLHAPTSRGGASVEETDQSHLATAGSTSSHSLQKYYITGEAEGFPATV

C[Si]1(C)O[Si](C)(C)O[Si](C)(C)O[Si](C)(C)O[Si](C)(C)O1
inactive: Potency [1] | outcome [2] | Potency [3] | Potency [4] | Potency [5] | Potency [6] | Potency [7] | Potency [8] | Potency [9] | outcome [10] | Potency [11] | Potency [12] | Potency [13] | Potency [14] | outcome [15] | outcome [16] | outcome [17]

O=C(O)[C@H](O)c1ccccc1
inactive: Potency [1] | outcome [2] | Potency [3] | Potency [4] | Potency [5] | Potency [6] | Potency [7] | Potency [8] | Potency [9] | outcome [10] | Potency [11] | Potency [18] | Potency [12] | Potency [13] | Potency [14] | outcome [15] | outcome [16] | outcome [17] | outcome [19]

CO[Si](CCCn1c(=O)n(CCC[Si](OC)(OC)OC)c(=O)n(CCC[Si](OC)(OC)OC)c1=O)(OC)OC
inactive: Potency [1] | outcome [2] | Potency [3] | Potency [4] | Potency [5] | Potency [6] | Potency [7] | Potency [8] | Potency [9] | outcome [10] | Potency [11] | Potency [18] | Potency [12] | Potency [14] | outcome [15] | outcome [16]

C=C(C)C1CC=C(C)C(=O)C1 (stereo not drawn)
inactive: Potency [1] | outcome [2] | Potency [3] | Potency [4] | Potency [5] | Potency [6] | Potency [7] | Potency [8] | Potency [9] | outcome [10] | Potency [11] | Potency [12] | Potency [13] | Potency [14] | outcome [15] | outcome [16]

CC(=O)OCC(=O)Nc1cc(C#N)cc(NC(=O)COC(C)=O)c1Cl
inactive: Potency [1] | outcome [2] | Potency [3] | Potency [4] | Potency [5] | Potency [6] | Potency [7] | Potency [8] | Potency [9] | outcome [10] | Potency [11] | Potency [18] | Potency [12] | Potency [13] | Potency [14] | outcome [15] | outcome [16] | outcome [17] | PLD induction [19] -3.87% [at 7.66 µM]

CC(=O)c1cc(C)oc1C
inactive: Potency [1] | outcome [2] | Potency [3] | Potency [4] | Potency [5] | Potency [6] | Potency [7] | Potency [8] | Potency [9] | outcome [10] | Potency [11] | Potency [12] | Potency [14] | outcome [15] | outcome [16] | Potency [20]

Cc1ccc2c(c1)C(=O)c1ccccc1C2=O
inactive: Potency [1] | outcome [2] | Potency [3] | Potency [4] | Potency [5] | Potency [6] | Potency [7] | Potency [8] | Potency [9] | outcome [10] | Potency [11] | Potency [18] | Potency [12] | Potency [13] | Potency [14] | outcome [15] | outcome [16] | outcome [17]

CCCCC1CCC(O)CC1 (stereo not drawn)
inactive: Potency [1] | outcome [2] | Potency [3] | Potency [4] | Potency [5] | Potency [6] | Potency [7] | Potency [8] | Potency [9] | outcome [10] | Potency [11] | Potency [18] | Potency [12] | Potency [13] | Potency [14] | outcome [15] | outcome [16] | Potency [20]

COC(C)(OC)OC
inactive: Potency [1] | outcome [2] | Potency [3] | Potency [4] | Potency [5] | Potency [6] | Potency [7] | Potency [8] | Potency [9] | outcome [10] | Potency [11] | Potency [18] | Potency [12] | Potency [13] | Potency [14] | outcome [15] | outcome [16] | Potency [20] | outcome [17]

CC(C)c1ccc(C=O)cc1
inactive: Potency [1] | outcome [2] | Potency [3] | Potency [4] | Potency [5] | Potency [6] | Potency [7] | Potency [8] | Potency [9] | outcome [10] | Potency [11] | Potency [18] | Potency [12] | Potency [13] | Potency [14] | outcome [15] | outcome [16] | outcome [17]

CCc1occc(=O)c1O
inactive: Potency [1] | outcome [2] | Potency [3] | Potency [4] | Potency [5] | Potency [6] | Potency [7] | Potency [8] | Potency [9] | outcome [10] | Potency [11] | Potency [18] | Potency [12] | Potency [14] | outcome [15] | outcome [16] | outcome [17]

COC(=O)c1cccc(Cl)c1
inactive: Potency [1] | outcome [2] | Potency [3] | Potency [4] | Potency [5] | Potency [6] | Potency [7] | Potency [8] | Potency [9] | outcome [10] | Potency [11] | Potency [18] | Potency [12] | Potency [13] | Potency [14] | outcome [15] | outcome [16] | outcome [17]

CCOc1ccccc1OCC1CNCCO1 (stereo not drawn)
inactive: Potency [1] | outcome [2] | Potency [3] | Potency [4] | Potency [5] | Potency [6] | Potency [7] | Potency [8] | Potency [9] | outcome [10] | Potency [18] | Potency [12] | Potency [13] | Potency [14] | outcome [15] | outcome [16] | Potency [20] | outcome [17]

CC(C)=CCC/C(C)=C/COC=O
inactive: Potency [1] | outcome [2] | Potency [3] | Potency [4] | Potency [5] | Potency [6] | Potency [7] | Potency [8] | Potency [9] | outcome [10] | Potency [18] | Potency [12] | Potency [13] | Potency [14] | outcome [15] | outcome [16]

COC(=O)CCCCC(CCSS/C(CCO)=C(\C)N(C=O)Cc1cnc(C)nc1N)SC(C)=O (stereo not drawn)
inactive: Potency [1] | outcome [2] | Potency [3] | Potency [4] | Potency [5] | Potency [6] | Potency [7] | Potency [8] | Potency [9] | outcome [10] | Potency [18] | Potency [12] | Potency [13] | Potency [14] | outcome [15] | outcome [16] | Potency [20] | outcome [17]
